From PubChem
Only some compounds are listed: those with a hit (about 2.2% of all), similar ones and a draw of the others.
AI-2 QS modul = Vibrio harveyi AI-2 quorum sensing modulators, primary screen, JMH597 strain, luminescence/OD600 ratio; actives 0.4% (n = 300,000); activity change, % at 7.5 µM; AID 2094, 2009; Vibrio harveyi JMH597 AI-2 luminescence/OD600 ratio, 9 h; stronger effect = lower value; strain lacks LuxN and CqsS sensors; 0 = neutral-control median; in the data active = activity change below about -75%, passing the limit was not always enough;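 also: luminescence divided by OD600 gain over 9 h not by final OD600 alone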
CHT block = inhibitors of human choline transporter CHT; actives 0.86% (n = 310,000); CHT-expressing cells, membrane potential dye, choline response; stronger effect = lower value; High affinity choline transporter 1 (Homo sapiens), Q9GZV3; B-score at 10 µM;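 active = B-score over 3 SD under the library average, and starting fluorescence ratio not unusually high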;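 also: choline stimulus applied at its EC90 after an EC20 pre-addition; B-score computed on integrated fluorescence ratio after choline addition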
HIF activator = HIF pathway transcriptional activators, primary screen, cell-based, U2OS HRE-luciferase, luminescence; activation, % at 7.5 µM (by protocol); actives 0.32% (n = 300,000); U2OS HRE-luciferase reporter; normalized: DMSO 0%, desferrioxamine 100%;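 active = mean activation of at least 10% of the iron chelator positive control signal, with at least half of replicates also reaching 10%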
CHT PAM = CHT positive allosteric modulators, primary screen, cell-based, membrane potential dye, choline EC20 | CHT-expressing cells; stronger effect = higher value; LV-AA mutant CHT in HEK293 cells | AID 488977, 2010 | B-score at 10 µM | actives 0.49% (n = 310,000);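 active = initial fluorescence not abnormally high and integrated response B-score, plate-corrected, over 3 SD above library mean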
Platelet DG rel = inhibitors of platelet dense granule secretion, primary screen, cell-based, MLPCN, human platelets. human platelet-rich plasma, SFLLRN dense granule ATP release, luminescence. inhibition, %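 (compounds screened at 7.5 µM in platelet-rich plasma)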. actives 0.22% (n = 300,000);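 active = mean replicate score, as percent of positive control, at or above 50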
VLA-4 inh = inhibition in human VLA-4 binding assay, primary screen, VLA-4 allosteric modulator project, MLPCN library, flow cytometry, VLA-4 expressing cells. Integrin alpha-4 (Homo sapiens), P13612. ligand binding flow cytometry. inhibition, % (about 7 µM as worked out from the volumes in the protocol). actives 0.2% (n = 330,000). AID 2557, 2010; in the data active = inhibition above about 50%
Target sequence (P13612 whole entry, looked up): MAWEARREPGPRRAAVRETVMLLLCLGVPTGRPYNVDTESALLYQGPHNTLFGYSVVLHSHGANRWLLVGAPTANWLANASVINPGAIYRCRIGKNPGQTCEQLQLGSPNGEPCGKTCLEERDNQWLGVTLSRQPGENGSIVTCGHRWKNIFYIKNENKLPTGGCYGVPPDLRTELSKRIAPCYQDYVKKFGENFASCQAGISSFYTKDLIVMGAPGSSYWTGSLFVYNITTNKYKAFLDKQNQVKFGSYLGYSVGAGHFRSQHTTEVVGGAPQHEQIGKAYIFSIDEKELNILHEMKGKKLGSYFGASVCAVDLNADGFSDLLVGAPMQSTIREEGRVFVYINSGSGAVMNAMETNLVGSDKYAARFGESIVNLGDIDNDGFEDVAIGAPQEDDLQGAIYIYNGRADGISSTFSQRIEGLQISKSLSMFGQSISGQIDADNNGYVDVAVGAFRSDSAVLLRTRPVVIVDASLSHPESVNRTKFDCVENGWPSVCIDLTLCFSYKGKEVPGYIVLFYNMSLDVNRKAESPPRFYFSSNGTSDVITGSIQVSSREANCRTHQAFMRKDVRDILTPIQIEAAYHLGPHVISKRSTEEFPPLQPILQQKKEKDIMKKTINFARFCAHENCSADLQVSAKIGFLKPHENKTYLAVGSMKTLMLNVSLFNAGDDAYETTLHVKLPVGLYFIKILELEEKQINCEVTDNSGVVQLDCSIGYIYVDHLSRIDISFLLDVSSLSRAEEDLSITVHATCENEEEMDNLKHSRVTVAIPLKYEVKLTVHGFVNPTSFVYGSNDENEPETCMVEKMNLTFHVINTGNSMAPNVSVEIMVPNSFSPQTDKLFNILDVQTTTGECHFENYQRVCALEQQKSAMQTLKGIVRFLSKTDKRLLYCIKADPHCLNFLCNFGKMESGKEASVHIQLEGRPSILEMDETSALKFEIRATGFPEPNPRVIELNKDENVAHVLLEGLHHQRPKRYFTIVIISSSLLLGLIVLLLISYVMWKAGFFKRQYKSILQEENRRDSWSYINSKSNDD
CHT block conf = CHT inhibitors, confirmation, cell-based, membrane potential dye, duplicate; shares compounds with CHT block; CHT-expressing cells, choline membrane potential dye; LV-to-AA substituted CHT, HEK293 cells; CHT activity remaining % of control (stronger effect = lower value), % at 10 µM; actives 70% (n = 2,400); AID 493221, 2011;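 active = choline transporter activity left, mean of duplicates at 10 µM, below buffer-only control mean minus 3 SD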;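 also: depolarization triggered by choline at its EC90 following an EC20 pre-addition; 0% = hemicholinium-3 full block and 100% = buffer-only control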
HEK293 MPD ctr = membrane potential effects in parental HEK293, counter-screen for CHT inhibitor project, cell-based, membrane potential dye | membrane potential ratio readout (active if shifted either direction beyond buffer ±3SD; no single direction) at 10 µM | shares compounds with CHT block | actives 4% (n = 2,400) | choline response; active = decrease or increase beyond buffer ±3SD;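 also: parental cells lack the transporter so any hit is non-specific; ratio is peak minus trough fluorescence over baseline after EC90 choline challenge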
* = called active by the depositor; i = inactive; nt = no result shown.

SMILES | AI-2 QS modul | CHT block | HIF activator | CHT PAM | Platelet DG rel | VLA-4 inh | CHT block conf | HEK293 MPD ctr
CC1CCN(S(=O)(=O)c2nnc(NC(=O)c3cccc(Cl)c3)s2)CC1 | 27 | -6.6* | 0 | i | 0 | -2 | i | i
COc1cc(/C=C2/C(=O)c3cccc([N+](=O)[O-])c3C2=O)c(Br)cc1O | nt | -7.2* | nt | i | nt | 15 | 43%* | i
CCn1nc(C)cc1-c1nnc(Sc2ncc([N+](=O)[O-])s2)n1C | -238* | -6* | 1 | i | 4 | -20 | 45%* | i
COCCCN=C1NN=C(c2cc(C)n(-c3ccccc3F)c2C)CS1 | 7 | -6.5* | 0 | i | 1 | 3 | 33%* | i
CCn1c(SCC(=O)N2CCc3ccccc3C2)nc2c1c(=O)n(C)c(=O)n2C | 13 | i | 0 | i | -8 | 0 | nt | nt
CCN(Cc1ccccc1)S(=O)(=O)c1cc(C(=O)NC2CCCCCC2)ccc1OC | 18 | -5.1* | -1 | i | 13 | 10 | 50%* | i
CCOCCCn1c(=S)[nH]c2cc(C(=O)NCC(OC)OC)ccc2c1=O | 24 | i | 0 | i | -1 | -6 | nt | nt
CC(C)CCNC(=O)C1CCC(CNc2c(N3CCCC3)c(=O)c2=O)CC1 (stereo not drawn) | 30 | i | 0 | i | -1 | -1 | nt | nt
CCOC(=O)C1=C(CC)OC(N)=C(C#N)C1c1ccc(OC)c(OC)c1OC (stereo not drawn) | -8 | i | -27 | i | 10 | 28 | nt | nt
CCC(C)C(NC(=O)c1ccc(Cl)cc1Cl)C(=O)O (stereo not drawn) | 3 | i | 0 | i | 10 | 14 | nt | nt
COc1ccc(C(=O)C2=NN(C(C)=O)CC2c2ccco2)cc1 (stereo not drawn) | nt | i | 1 | i | 1 | 5 | nt | nt
CC(Oc1ccccc1)C(=O)Nc1nnc(S(=O)(=O)N(C)c2ccccc2)s1 (stereo not drawn) | 13 | i | 0 | i | -4 | 16 | nt | nt
COc1ccc(CNC(=O)COC(=O)CN2C(=O)C3CC=CCC3C2=O)cc1 (stereo not drawn) | nt | nt | nt | nt | nt | -6 | nt | nt
CCN(CC)C(=S)SCC(=O)Nc1ccc(S(N)(=O)=O)cc1 | 26 | -5.6* | -1 | i | -3 | 15 | i | i
CC(SCc1ccccc1)C(=O)N/N=C/c1ccc(OCC(=O)NCc2ccco2)cc1 (stereo not drawn) | -4 | -8.1* | -1 | i | 2 | 12 | 47%* | i
CN1CCN(c2ccc(S(=O)(=O)N3CCCCC3)cc2NC(=O)CSCc2ccccc2)CC1 | 23 | -6.8* | 0 | i | -16 | 1 | 48%* | i
Cc1nn(-c2ccccc2)c2c1C(c1ccncc1)C(C#N)=C(N)O2 (stereo not drawn) | -9 | i | 0 | i | -9 | 0 | nt | nt
COCCNc1c2c(nc3c(-c4ccccc4)c(C)nn13)CCCC2 | 15 | -9* | 0 | i | -1 | -9 | 66%* | i
COc1cc(OC)cc(C(=O)Nc2ncc3c(n2)CC(C)CC3=O)c1 (stereo not drawn) | 3 | i | -1 | i | 12 | 5 | nt | nt
O=C(CCCCCCN1C(=O)c2ccccc2C1=O)N1CCC(c2ccccc2)C1 (stereo not drawn) | 8 | -6.1* | -46 | i | -7 | 1 | i | i
O=C(COc1ccccc1-c1ccccc1)NNC(=O)NC1CCCCC1 | 14 | -6.3* | 4 | i | 3 | -1 | 34%* | i
